# Results from PubChem BioAssay AID1159580 (chemical genetic matrix, 2015).
# Among all 5,500 compounds or so, about 2,000 (36%) were called active. Inconclusive results (about 18%) are left out. The list shows a part of the results. Unmarked numbers belong to inactive results. No stated cut-off is given here; in the data, active means normalized growth mostly below about 0.91 (no sharp cut-off); inconclusive means no clear call, values can overlap the other calls; inactive means mostly above about 0.92.
# Test: chemical genetic growth profiling, strain panel (AID 1159580);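 further: tested at 20 µM; growth read once vehicle control cultures reached saturation at 30 °C; 1 = growth at the plate median or of vehicle wells; lower values mean less growth of the strain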
# Details: S. cerevisiae deletion strains, growth OD
# [1] = locus YAL013W, strain DEP1, hits give low values
# [2] = locus YBR229C, strain ROT2, hits give low values
# [3] = locus YDL101C, strain DUN1, hits give low values
# [4] = locus YDR150W, strain NUM1, hits give low values
# [5] = locus YEL061C, strain CIN8, hits give low values
# [6] = locus YGR078C, strain PAC10, hits give low values
# [7] = locus YHR030C, strain SLT2, hits give low values
# [8] = locus YHR087W, strain rtc3, hits give low values
# [9] = locus YJL187C, strain SWE1, hits give low values
# [10] = locus YJR043C, strain POL32, hits give low values
# [11] = locus YJR075W, strain HOC1, hits give low values
# [12] = locus YLR039C, strain RIC1, hits give low values
# [13] = locus YLR058C, strain SHM2 (second series), hits give low values
# [14] = locus YLR085C, strain ARP6, hits give low values
# [15] = locus YLR262C, strain YPT6, hits give low values
# [16] = locus YML094W, strain GIM5, hits give low values
# [17] = locus YMR219W, strain ESC1, hits give low values
# [18] = locus YMR263W, strain SAP30, hits give low values
# [19] = locus YNL153C, strain GIM3, hits give low values
# [20] = locus YNL298W, strain CLA4 (second series), hits give low values
# [21] = locus YNL322C, strain KRE1, hits give low values
# [22] = locus YNR030W, strain Alg12, hits give low values
# [23] = locus YOL006C, strain TOP1, hits give low values
# [24] = locus YPL055C, strain LGE1, hits give low values
# [25] = locus YPL241C, strain CIN2, hits give low values
# [26] = locus YPR135W, strain CTF4, hits give low values
# [27] = locus YMR307W, strain GAS1, hits give low values
smiles,measurement,setting,value
CSC(=Nc1ccc(C(C)C)cc1)NC#N,normalized growth,[1],0.993
same,normalized growth,[2],0.978
same,normalized growth,[3],1.02
same,normalized growth,[4],0.916
same,normalized growth,[5],1
same,normalized growth,[6],0.98
same,normalized growth,[7],0.88
same,normalized growth,[8],0.97
same,normalized growth,[9],0.981
same,normalized growth,[10],0.982
same,normalized growth,[11],0.936
same,normalized growth,[12],0.971
same,normalized growth,[13],0.955
same,normalized growth,[14],0.86
same,normalized growth,[15],0.943
same,normalized growth,[16],1.04
same,normalized growth,[17],0.97
same,normalized growth,[18],0.978
same,normalized growth,"locus YNL128W, strain TEP1, hits give low values",0.965
same,normalized growth,[19],1
same,normalized growth,[20],0.947
same,normalized growth,[21],0.986
same,normalized growth,[22],0.988
same,normalized growth,[23],0.839
same,normalized growth,[24],0.985
same,normalized growth,[25],0.908
same,normalized growth,[26],0.855
Cc1onc(-c2c(F)cccc2Cl)c1C(=O)N1CCN(c2ncccc2C(F)(F)F)CC1,normalized growth,[1],0.98
same,normalized growth,[2],0.975
same,normalized growth,[3],0.977
same,normalized growth,"locus YDL134C, strain PPH21, hits give low values",0.993
same,normalized growth,[4],0.972
same,normalized growth,[5],0.952
same,normalized growth,[6],1.01
same,normalized growth,[7],0.928
same,normalized growth,[8],0.964
same,normalized growth,[9],0.988
same,normalized growth,[10],1
same,normalized growth,[11],1.01
same,normalized growth,"locus YKL190W, strain CNB1, hits give low values",1
same,normalized growth,[12],0.993
same,normalized growth,[13],0.987
same,normalized growth,[14],1.02
same,normalized growth,[15],0.98
same,normalized growth,[16],0.969
same,normalized growth,[17],0.984
same,normalized growth,[18],1.01
same,normalized growth,[27],1.07
same,normalized growth,[19],1
same,normalized growth,[20],0.965
same,normalized growth,[21],0.977
same,normalized growth,[22],0.99
same,normalized growth,[24],0.977
same,normalized growth,[25],1.08
same,normalized growth,[26],0.993
FC(F)(F)c1ccc(-n2cncn2)nc1,normalized growth,[1],1.03
same,normalized growth,[2],1.01
same,normalized growth,[3],1
same,normalized growth,[4],0.988
same,normalized growth,[5],1.01
same,normalized growth,[6],1.01
same,normalized growth,"locus YGR229C, strain SMI1, hits give low values",1.01
same,normalized growth,[7],1.09
same,normalized growth,[8],1.02
same,normalized growth,[9],1.01
same,normalized growth,[10],1.02
same,normalized growth,[11],0.99
same,normalized growth,[12],1.04
same,normalized growth,[13],1
same,normalized growth,[14],1.24 [resistant] (active)
same,normalized growth,[15],1.01
same,normalized growth,[16],1.07
same,normalized growth,[17],1.01
same,normalized growth,[18],1.01
same,normalized growth,[27],1.08
same,normalized growth,[19],0.996
same,normalized growth,[20],1.07
same,normalized growth,[21],1
same,normalized growth,[22],1.04
same,normalized growth,[23],1.25
same,normalized growth,[24],1.07
same,normalized growth,[25],1
same,normalized growth,[26],1.15
